Source: PubChem BioAssay
Compounds with a hit are over-represented: about 18% of the library has one in this group of screens.
TGFb SMAD3 inh = TGF-b pathway inhibition; HepG2 CAGA-GFP TGF-b/SMAD3 reporter, GFP fluorescence, 18 h; TGF-beta stimulated, 500 pg/mL final; Potency, µM (series often up to 46.1 µM), without a hit: at the top dose activity, negative = inhibition, usual class: inhibitors; 1.2% of 410,000 active; AID 588855; also: potency is read from the fitted curve at half-maximal effect; % is scaled to controls: 0 for no effect and ±100 for the full control effect; nearly all actives have a fitted effect of over 65% in size
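HEPG2 CAGA-GFP reporter cells (1000/well, DMEM with 1% FBS) received compounds, then recombinant TGF-beta at 500 pg/mL final for 18 hours at 37 degrees C. Per-cell GFP summed per well was normalised to unstimulated and stimulated DMSO controls before curve fitting.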
HepG2 tox = counter-screen for TGF-b inhibitors: cytotoxicity in HepG2 cells; HepG2 CAGA-GFP viability, ATP luminescence, 18 h; Potency, µM (doses to about 46.1 µM), for the others: at the top dose activity change, negative = cytotoxicity, usual class: cytotoxic; 0.76% of 410,000 active; also: potency is read from the fitted curve at half-maximal effect
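CellTiter-Glo luminescence gave cytotoxicity after 18 hours at 37 degrees C. The cells were HepG2 CAGA-GFP in 1% FBS DMEM, stimulated with 500 pg/mL TGF-beta after compound addition. %Activity was normalised to no-cell wells (complete cell-killing) and DMSO (no toxicity), and curves were fitted and classified.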
TDP1 cell CPT = growth inhibition of DT40 Tdp1-/-;hTDP1 cells with camptothecin (screen for TDP1 inhibitors). AID 686979. chicken DT40 Tdp1-/-;hTDP1 cells + 20 nM CPT, ATP luminescence, 48 h. 12% of 420,000 active. Potency, µM (titrated, usually from 46.2 µM), for the others: at the highest dose activity change, negative = growth inhibition, hits mostly inhibitors; also: potency is read from the fitted curve at half-maximal effect; % is scaled to controls: 0 for no effect and ±100 for the full control effect; nearly all actives have a fitted effect of over 55% in size
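Chicken DT40 Tdp1-/- cells complemented with human TDP1, 400 cells/well, exposed to compounds plus 20 nM camptothecin for at least 48 h at 37 C; viability read as ATP content by CellTiter-Glo luminescence.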
TDP1 block = inhibitors of human tyrosyl-DNA phosphodiesterase TDP1; Q9NUW8; recombinant TDP1, AlphaScreen DNA substrate cleavage; Potency, µM (series often up to 130 µM), inactives show at the highest dose activity change, negative = inhibition, usual class: inhibitors; 0.28% of 350,000 active; AID 485290; also: potency is read from the fitted curve at half-maximal effect; % is scaled to controls: 0 for no effect and ±100 for the full control effect; nearly all actives have a fitted effect of over 40% in size
Target sequence (Q9NUW8 whole entry, looked up): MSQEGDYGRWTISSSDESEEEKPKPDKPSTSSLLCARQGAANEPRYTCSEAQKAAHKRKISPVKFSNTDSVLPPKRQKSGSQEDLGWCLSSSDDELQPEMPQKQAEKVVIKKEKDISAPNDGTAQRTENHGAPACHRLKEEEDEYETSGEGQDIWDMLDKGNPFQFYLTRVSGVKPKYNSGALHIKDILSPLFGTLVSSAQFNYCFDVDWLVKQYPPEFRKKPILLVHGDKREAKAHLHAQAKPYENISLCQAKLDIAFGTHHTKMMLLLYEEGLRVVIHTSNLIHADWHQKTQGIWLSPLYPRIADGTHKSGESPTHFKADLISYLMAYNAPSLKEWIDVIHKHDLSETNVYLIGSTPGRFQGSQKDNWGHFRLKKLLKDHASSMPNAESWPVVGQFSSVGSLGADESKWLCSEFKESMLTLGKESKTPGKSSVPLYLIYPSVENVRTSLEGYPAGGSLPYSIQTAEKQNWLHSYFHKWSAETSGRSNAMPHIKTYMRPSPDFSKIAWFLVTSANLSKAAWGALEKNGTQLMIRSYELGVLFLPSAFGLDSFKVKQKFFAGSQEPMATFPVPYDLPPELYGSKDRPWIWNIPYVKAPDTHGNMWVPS
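Recombinant E. coli-expressed Tdp1 (1 nM) preincubated with compound 15 min at RT, then 5'-biotin/3'-phosphotyrosine-FITC DNA substrate (15 nM) added for 5 min. AlphaScreen beads (10 ug/ml) added, 10 min RT; tyrosine-FITC cleavage read as signal loss.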
TDP1 cell noCPT = qHTS for Inhibitors of human tyrosyl-DNA phosphodiesterase 1 (TDP1): qHTS in cells in absence of CPT | DT40 Tdp1-/- hTDP1 cells, no CPT, ATP luminescence, 48 h | Potency, µM (top dose mostly 46.2 µM), without a hit: top-dose activity change, negative = growth inhibition, actives largely listed as inhibitors | 15% of 420,000 active | AID 686978, 2013; also: potency is read from the fitted curve at half-maximal effect; % is scaled to controls: 0 for no effect and ±100 for the full control effect; nearly all actives have a fitted effect of over 55% in size
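Readout: luminescence from CellTiter-Glo after 30 min in the dark at RT. Cells: DT40 Tdp1-/- with stable hTDP1, 400/well. Exposure: compounds alone, ≥48 hr, 37 °C.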
IL1B secr inh = inhibitors of inflammasome signaling (IL-1 beta secretion); THP-1 LPS/ATP IL-1B secretion, AlphaLISA, 16 h; stronger effect = lower value; AID 743279; 4.7% of 360,000 active; activity change, % at 57.5 µM; in the data active = activity change below about -50%; inconclusive = mostly about -30% to -49%; also: % is scaled to controls: 0 for no effect and ±100 for the full control effect
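Secreted IL-1B measured by AlphaLISA bead assay after 16 h compound exposure of THP-1 cells; compounds (final up to 57.5 uM) added 1 h before LPS (250 ng/mL) and ATP (1.25 mM) stimulation; lower signal means less secretion.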
Starred values were filed as active, the others as inactive; [ ] = dose if it differs, or a comment. Unless noted, calls follow the shape of the dose curve; as a rule, active = well fitted curve in the direction sought with a large enough effect; inconclusive = small, poorly fitted or top-dose-only effect, or another doubt; inactive = no such curve, though single readings can be large; an effect the other way counts as inactive or inconclusive.

What do the screens show for `Cc1nn(-c2ccccc2)c(C)c1/C=N/n1c(-c2ccc(Cl)cc2)n[nH]c1=S`?
TGFb SMAD3 inh: -35%; HepG2 tox: 6%; TDP1 cell CPT: inconclusive; TDP1 block: 1%; TDP1 cell noCPT: 16µM*; IL1B secr inh: 22

What do the screens show for `O=C1C2C3c4ccccc4C(c4ccccc43)C2C(=O)N1Cc1ccco1` (configuration not stated)?
TGFb SMAD3 inh: -1%; HepG2 tox: 3%; TDP1 cell CPT: inconclusive; TDP1 block: 3%; TDP1 cell noCPT: inconclusive; IL1B secr inh: 0

How did CCC(=O)NC(=S)Nc1ccc(NC(=O)c2ccc(OC)cc2)cc1 do in these assays?
TGFb SMAD3 inh: 0%; HepG2 tox: 2%; TDP1 cell CPT: 20%; TDP1 block: -1%; TDP1 cell noCPT: 10%; IL1B secr inh: 4

Results for CC1(C)N=C(N)N=C(N)N1c1ccc(OCC(=O)Nc2ccccc2)c(Cl)c1 ?
TGFb SMAD3 inh: 0%; HepG2 tox: -68%; TDP1 cell CPT: 1.2µM*; TDP1 cell noCPT: 0.73µM*; IL1B secr inh: -21

Results for N#CC(=Cc1ccc(O)c(O)c1)C(=O)NCc1ccccc1 ?
TGFb SMAD3 inh: 3%; HepG2 tox: -26%; TDP1 cell CPT: inconclusive; TDP1 cell noCPT: inconclusive

Results for COc1ccccc1-c1oc2ccccc2c1C#CC1(O)CCCCC1 ?
TGFb SMAD3 inh: inconclusive; HepG2 tox: -41%; TDP1 cell CPT: -2%; TDP1 block: -9%; TDP1 cell noCPT: inconclusive; IL1B secr inh: -29

Results for CCOc1ccccc1NC(=O)C1CCCN1S(=O)(=O)c1ccccc1C(F)(F)F (configuration not stated) ?
TGFb SMAD3 inh: -29%; HepG2 tox: -14%; TDP1 cell CPT: 21µM*; TDP1 block: -3%; TDP1 cell noCPT: 21µM*; IL1B secr inh: 13

Results for COc1ccc(CNc2nc(C)c([N+](=O)[O-])c(C)c2C#N)cc1 ?
TGFb SMAD3 inh: 4%; HepG2 tox: -15%; TDP1 cell CPT: 18µM*; TDP1 block: -3%; TDP1 cell noCPT: inconclusive; IL1B secr inh: -12

What do the screens show for `Cc1ccc(CNC(=O)c2cnn3c(C)c(Cc4c(F)cccc4Cl)c(C)nc23)cc1`?
TGFb SMAD3 inh: 10%; HepG2 tox: -11%; TDP1 cell CPT: 15µM*; TDP1 block: 3%; TDP1 cell noCPT: inconclusive

Results for CC(c1ccccc1)N1C(=O)c2cccnc2C1=O (configuration not stated) ?
TGFb SMAD3 inh: 2%; HepG2 tox: -3%; TDP1 cell CPT: 5%; TDP1 cell noCPT: -7%; IL1B secr inh: 12

What do the screens show for `COc1ccc2c(c1)sc(N)[n+]2Cc1cc(C)cc2cccnc12`?
TGFb SMAD3 inh: inconclusive; HepG2 tox: -41%; TDP1 cell CPT: 4.6µM*; TDP1 block: 3%; TDP1 cell noCPT: 2.6µM*; IL1B secr inh: -52*

What do the screens show for `CCN(CC)c1ccc(NC(=O)CN2CCN(S(=O)(=O)c3cc(Cl)ccc3OC)CC2)cc1`?
TGFb SMAD3 inh: inconclusive; HepG2 tox: -41%; TDP1 cell CPT: inconclusive; TDP1 block: 16%; TDP1 cell noCPT: 16µM*; IL1B secr inh: -29

How did CC(Sc1n[nH]c(N)n1)C(=O)C12CC3CC(CC(C3)C1)C2 (configuration not stated) do in these assays?
TGFb SMAD3 inh: -4%; HepG2 tox: -2%; TDP1 cell CPT: -26%; TDP1 block: 3%; TDP1 cell noCPT: -24%; IL1B secr inh: -13

Results for CCCOc1ccc(CNC(=S)NCc2ccc(OC(C)C)cc2)cc1 ?
TGFb SMAD3 inh: inconclusive; HepG2 tox: -41%; TDP1 cell CPT: inconclusive; TDP1 block: -3%; TDP1 cell noCPT: 18µM*; IL1B secr inh: 14

What do the screens show for `Cc1ccccc1/C=C\c1nc2ccccc2c(=O)n1Cc1ccccc1`?
TGFb SMAD3 inh: 0%; HepG2 tox: 13%; TDP1 cell CPT: inconclusive; TDP1 block: 6%; TDP1 cell noCPT: inconclusive; IL1B secr inh: inconclusive

How did CN1CCN(c2ncc3nc(-c4cccs4)c(=O)n(Cc4ccc(F)cc4)c3n2)CC1 do in these assays?
TDP1 cell CPT: 13µM*; TDP1 cell noCPT: inconclusive

How did O=S(=O)(c1c(F)cccc1F)N1CCN(S(=O)(=O)c2c(F)cccc2F)CC1 do in these assays?
TDP1 block: 0%

Results for CC1CN(CC(O)COC2CCC(C(C)(C)C)CC2)CC(C)O1 (configuration not stated) ?
TGFb SMAD3 inh: 1%; HepG2 tox: -10%; TDP1 cell CPT: inconclusive; TDP1 block: 2%; TDP1 cell noCPT: -25%; IL1B secr inh: 17

How did COc1ccc(Cl)cc1NC(=O)Cn1c(=O)n(Cc2cccs2)c(=O)c2cccnc21 do in these assays?
TGFb SMAD3 inh: -6%; HepG2 tox: -1%; TDP1 cell CPT: inconclusive; TDP1 block: 3%; TDP1 cell noCPT: 18µM*

What do the screens show for `COCCOCCn1c(/C=C/c2ccccc2)nc2ccccc21`?
TGFb SMAD3 inh: inconclusive; HepG2 tox: -41%; TDP1 cell CPT: inconclusive; TDP1 block: -1%; TDP1 cell noCPT: inconclusive; IL1B secr inh: -3

Results for Cc1ccc(Cc2c(C3CCCCC3)nc3c4ccccc4ccn23)cc1 ?
TGFb SMAD3 inh: -2%; HepG2 tox: -35%; TDP1 cell CPT: inconclusive; TDP1 cell noCPT: 23µM*; IL1B secr inh: 34

How did COc1ccc(C(=O)CCN2CCN(c3ccccc3F)CC2)cc1 do in these assays?
TGFb SMAD3 inh: inconclusive; HepG2 tox: -35%; TDP1 cell CPT: 4.6µM*; TDP1 block: 5%; TDP1 cell noCPT: 3.7µM*; IL1B secr inh: 0

Results for COc1ccc(NC(=O)CN(C)C(=O)CNC(=O)c2ccc3ccccc3c2)cc1 ?
TGFb SMAD3 inh: 9%; HepG2 tox: 4%; TDP1 cell CPT: -6%; TDP1 block: 7%; TDP1 cell noCPT: -9%; IL1B secr inh: 46

Results for Cc1ccccc1NC(=O)c1sc2nc(-c3cc4ccccc4oc3=O)[nH]c(=O)c2c1C ?
TGFb SMAD3 inh: 217%; HepG2 tox: -19%; TDP1 cell CPT: 8.2µM*; TDP1 block: 0%; TDP1 cell noCPT: inconclusive

Results for C[C@H](NC(=O)Cc1cccc2ccccc12)C(=O)N1CCOCC1 ?
TGFb SMAD3 inh: -4%; HepG2 tox: -2%; TDP1 cell CPT: -2%; TDP1 block: -3%; TDP1 cell noCPT: 1%; IL1B secr inh: 11
